Reference: PubChem BioAssay (NCI)
“And” between values parts separate entries of the source, which are not always exact repeats. Identical values can stand only once. Compounds without any hit were thinned out: in the full panel of roughly 83,000, 20% have a hit.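 The test compound was applied at a single concentration to cells in 96-well plates for 48 hours, and percent growth was recorded.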 The source made the active and inactive calls. The calls were made as follows: active = growth percent below 10; inactive = the rest.

Legend:
Assay in all cases: NCI-60 one-dose screen, 48 h (100 = growth as untreated, 0 = no growth, -100 = all killed)
Settings in all cases: 10 µM unless noted
NCI-H23 lung = system: NCI-H23 lung
NCI-H226 lung = system: NCI-H226 lung
NCI-H322M lung = system: NCI-H322M lung
HOP-62 NSCLC = system: HOP-62 NSCLC
NCI-H460 lung = system: NCI-H460 lung
HOP-92 NSCLC = system: HOP-92 NSCLC
NCI-H522 lung = system: NCI-H522 lung
A549/ATCC NSCLC = system: A549/ATCC NSCLC
786-0 renal = system: 786-0 renal
COLO 205 colon = system: COLO 205 colon
DU-145 prostate = system: DU-145 prostate
K-562 leukemia = system: K-562 leukemia
MALME-3M melanoma = system: MALME-3M melanoma
MDA-MB-231 breast = system: MDA-MB-231 breast
RXF 393 renal = system: RXF 393 renal
SF-268 CNS = system: SF-268 CNS
SF-295 CNS = system: SF-295 CNS
SF-539 CNS = system: SF-539 CNS
UACC-257 melanoma = system: UACC-257 melanoma
M14 melanoma = system: M14 melanoma

Measured: growth

CCCSc1nnc(-c2sc3nc4ccccc4n3c2C)o1
inactive: NCI-H23 lung 111% | NCI-H226 lung 106% | NCI-H322M lung 102% | HOP-62 NSCLC 132% | NCI-H460 lung 103% | HOP-92 NSCLC 101% | NCI-H522 lung 100% | A549/ATCC NSCLC 99.8% | 786-0 renal 81.5% | COLO 205 colon 131% | DU-145 prostate 103% | K-562 leukemia 97.4% | MALME-3M melanoma 116% | MDA-MB-231 breast 108% | RXF 393 renal 87.3% | SF-268 CNS 115% | SF-295 CNS 105% | SF-539 CNS 108% | UACC-257 melanoma 102% | M14 melanoma 106%

Cc1cnc2ccc(Oc3ccccc3-c3ccccc3)nn12
inactive: NCI-H23 lung 96.6% | NCI-H226 lung 106% | NCI-H322M lung 103% | HOP-62 NSCLC 124% | NCI-H460 lung 118% | HOP-92 NSCLC 122% | NCI-H522 lung 108% | A549/ATCC NSCLC 117% | 786-0 renal 102% | COLO 205 colon 131% | DU-145 prostate 115% | K-562 leukemia 101% | MALME-3M melanoma 100% | MDA-MB-231 breast 109% | RXF 393 renal 107% | SF-268 CNS 106% | SF-295 CNS 97.5% | SF-539 CNS 104% | UACC-257 melanoma 116% | M14 melanoma 99.6%

COc1ccc(SC2c3cc(OC)ccc3Oc3nc(N)c(C#N)c(N)c32)cc1 (stereo not given)
inactive: NCI-H23 lung 85.6% | NCI-H226 lung 87.1% | NCI-H322M lung 83.5% | HOP-62 NSCLC 68.2% | NCI-H460 lung 74.3% | HOP-92 NSCLC 116% | NCI-H522 lung 78.4% | A549/ATCC NSCLC 95.8% | 786-0 renal 74.8% | COLO 205 colon 101% | DU-145 prostate 99.1% | K-562 leukemia 65.7% | MALME-3M melanoma 91.3% | MDA-MB-231 breast 82.1% | RXF 393 renal 62% | SF-268 CNS 78.8% | SF-295 CNS 55.2% | SF-539 CNS 78% | UACC-257 melanoma 120% | M14 melanoma 79.7%

O=C(Nc1ccc(-c2ccc3c(c2)NC(=O)/C3=C\c2ccc[nH]2)cc1)Nc1cccc(Cl)c1
inactive: NCI-H322M lung 14.1% | HOP-92 NSCLC 41.5% | DU-145 prostate 24.6% | SF-268 CNS 32% | UACC-257 melanoma 22.3%
active: NCI-H23 lung -57.4% | NCI-H226 lung 2.01% | HOP-62 NSCLC -29.6% | NCI-H460 lung 1.16% | NCI-H522 lung -51.7% | A549/ATCC NSCLC -3.34% | 786-0 renal -41.6% | COLO 205 colon -58.6% | K-562 leukemia 7.56% | MALME-3M melanoma 7.96% | MDA-MB-231 breast -23.1% | RXF 393 renal -53.6% | SF-295 CNS -31% | SF-539 CNS -79.8% | M14 melanoma 9.34%

CCCn1c(NC(=O)c2cccc(C(N)=O)c2)nc2cc(CN3CCCCC3)ccc21
inactive: NCI-H23 lung 88.1% | NCI-H226 lung 101% | NCI-H322M lung 92% | HOP-62 NSCLC 95.8% | NCI-H460 lung 101% | HOP-92 NSCLC 84.8% | NCI-H522 lung 83.1% | A549/ATCC NSCLC 95.7% | COLO 205 colon 88.7% | DU-145 prostate 103% | K-562 leukemia 72.3% | MALME-3M melanoma 98% | MDA-MB-231 breast 142% | RXF 393 renal 64.5% | SF-268 CNS 111% | SF-295 CNS 107% | SF-539 CNS 107% | UACC-257 melanoma 113% | M14 melanoma 13.8%
active: 786-0 renal 9.97%

COc1ccc(C2=Nc3c(N)nc(N)nc3NC(c3ccc(Oc4nc(Nc5ccc(F)cc5)nc(N(C)C)n4)c(OC)c3)C2)cc1 (stereo not given)
inactive: NCI-H23 lung 88.4% | NCI-H226 lung 77.4% | NCI-H322M lung 104% | HOP-62 NSCLC 82.5% | NCI-H460 lung 71% | HOP-92 NSCLC 16.6% | NCI-H522 lung 88% | A549/ATCC NSCLC 75.5% | 786-0 renal 52.6% | COLO 205 colon 91.6% | DU-145 prostate 68.8% | K-562 leukemia 29.5% | MALME-3M melanoma 83.1% | MDA-MB-231 breast 43.3% | RXF 393 renal 12.1% | SF-268 CNS 61.6% | SF-295 CNS 85.7% | SF-539 CNS 71.9% | UACC-257 melanoma 70.5% | M14 melanoma 93.4%

CC(C)(C)c1ccc(OCc2nc3ccccc3n2-c2cccc(N)c2)cc1
inactive: NCI-H23 lung 50.1% and 100% | NCI-H226 lung 61.1% and 103% | NCI-H322M lung 94.8% and 104% | HOP-62 NSCLC 88.6% and 102% | NCI-H460 lung 78.2% and 109% | HOP-92 NSCLC 41.6% and 106% | NCI-H522 lung 74.5% and 103% | A549/ATCC NSCLC 66.6% and 107% | 786-0 renal 80.9% and 102% | COLO 205 colon 77.6% and 114% | DU-145 prostate 80.8% and 124% | K-562 leukemia 33.3% and 101% | MALME-3M melanoma 48.7% and 101% | MDA-MB-231 breast 53.4% and 106% | RXF 393 renal 75.3% and 90.7% | SF-268 CNS 74.4% and 112% | SF-295 CNS 57.7% and 100% | SF-539 CNS 66.7% and 100% | UACC-257 melanoma 73.8% and 111% | M14 melanoma 99.8% and 103%

Cc1nc2sccn2c1-c1nnc(SCc2ccccc2)o1
inactive: NCI-H23 lung 86.1% | NCI-H226 lung 75.5% | NCI-H322M lung 90.4% | HOP-62 NSCLC 99.9% | NCI-H460 lung 99.6% | HOP-92 NSCLC 71.9% | NCI-H522 lung 78.2% | A549/ATCC NSCLC 91.2% | 786-0 renal 76.1% | COLO 205 colon 112% | DU-145 prostate 96.6% | K-562 leukemia 75.8% | MALME-3M melanoma 106% | MDA-MB-231 breast 98.6% | RXF 393 renal 78.9% | SF-268 CNS 105% | SF-295 CNS 82.5% | SF-539 CNS 93.4% | UACC-257 melanoma 94% | M14 melanoma 96.7%

O=C(N=Nc1c(O)[nH]c2ccc(Br)cc12)c1ccc2nc(-c3ccc(Cl)cc3)[nH]c2c1
inactive: NCI-H226 lung 16.6% | A549/ATCC NSCLC 14.9% | K-562 leukemia 10% | UACC-257 melanoma 46%
active: NCI-H23 lung -69.4% | NCI-H322M lung 6.48% | HOP-62 NSCLC -55.9% | NCI-H460 lung -19.4% | HOP-92 NSCLC -9.49% | NCI-H522 lung -47.2% | 786-0 renal -73.7% | COLO 205 colon -36.1% | DU-145 prostate -4.97% | MALME-3M melanoma -34.7% | MDA-MB-231 breast -89.5% | RXF 393 renal -42.3% | SF-268 CNS -16.2% | SF-295 CNS -62.8% | SF-539 CNS -100% | M14 melanoma -3.86%

OC(c1ccccc1)(c1ccccc1)C1CCN(c2ccc3nnc(Cl)n3n2)CC1
active: NCI-H522 lung -60.4% | COLO 205 colon -29.4%
inactive: NCI-H23 lung 36.8% | NCI-H226 lung 11.2% | NCI-H322M lung 74.1% | HOP-62 NSCLC 63.7% | NCI-H460 lung 19.8% | HOP-92 NSCLC 19.7% | A549/ATCC NSCLC 36.3% | 786-0 renal 41.8% | DU-145 prostate 54.6% | K-562 leukemia 10.7% | MALME-3M melanoma 26.8% | MDA-MB-231 breast 68% | RXF 393 renal 32.8% | SF-268 CNS 63.7% | SF-295 CNS 19% | SF-539 CNS 51.8% | UACC-257 melanoma 72.9% | M14 melanoma 39.2%

CC1CCc2c(sc3nc(SCC(=O)c4cccc(Br)c4)n(-c4ccccc4)c(=O)c23)C1 (stereo not given)
inactive: NCI-H23 lung 11.3% | NCI-H226 lung 19.7% | NCI-H322M lung 74.5% | HOP-62 NSCLC 39.9% | NCI-H460 lung 55% | HOP-92 NSCLC 44% | NCI-H522 lung 40.3% | A549/ATCC NSCLC 92.3% | 786-0 renal 18.8% | COLO 205 colon 25.3% | DU-145 prostate 20.3% | K-562 leukemia 43.3% | MALME-3M melanoma 97.5% | MDA-MB-231 breast 32.3% | RXF 393 renal 90.9% | SF-268 CNS 64.9% | SF-295 CNS 47.2% | SF-539 CNS 18.3% | UACC-257 melanoma 91.1% | M14 melanoma 55.4%

Cc1ccc(C(=O)Nc2cccc(C(=O)NC(=S)Nc3ccc(S(N)(=O)=O)cc3)c2)cc1
inactive: NCI-H23 lung 76.9% | NCI-H226 lung 67.5% | NCI-H322M lung 87.3% | HOP-62 NSCLC 74.9% | NCI-H460 lung 77.8% | HOP-92 NSCLC 67.5% | NCI-H522 lung 48.6% | A549/ATCC NSCLC 74.7% | 786-0 renal 81.7% | COLO 205 colon 98.4% | DU-145 prostate 77.3% | K-562 leukemia 71.2% | MALME-3M melanoma 59.8% | MDA-MB-231 breast 81.3% | RXF 393 renal 46.4% | SF-268 CNS 61.4% | SF-295 CNS 60.3% | SF-539 CNS 76.4% | UACC-257 melanoma 79.1% | M14 melanoma 83.7%

Nc1cccc(-n2c(COc3ccc(I)cc3)nc3ccccc32)c1
inactive: NCI-H23 lung 75.6% and 99.5% | NCI-H226 lung 57.2% and 109% | NCI-H322M lung 94.4% and 96.2% | HOP-62 NSCLC 86.9% and 103% | NCI-H460 lung 86.2% and 108% | HOP-92 NSCLC 63.3% and 113% | NCI-H522 lung 81.5% and 107% | A549/ATCC NSCLC 104% | 786-0 renal 106% and 102% | COLO 205 colon 81.4% and 109% | DU-145 prostate 96.2% and 95.5% | K-562 leukemia 61.5% and 99.3% | MALME-3M melanoma 82.2% and 96.1% | MDA-MB-231 breast 56% and 102% | RXF 393 renal 82.3% and 106% | SF-268 CNS 74.4% and 96.5% | SF-295 CNS 89.8% and 101% | SF-539 CNS 79.7% and 97.7% | UACC-257 melanoma 99% and 101% | M14 melanoma 91.5% and 108%

CC[C@]12C=CCN3CC[C@@]4(c5ccc(OC)cc5N(C)[C@H]4[C@@](O)(C(=O)OC)[C@@H]1OC(=O)CCCC[P+](c1ccc(F)cc1)(c1ccc(F)cc1)c1ccc(F)cc1)[C@@H]32
inactive: NCI-H23 lung 23.6% | NCI-H226 lung 38% | NCI-H322M lung 52.9% | HOP-62 NSCLC 50.9% | NCI-H460 lung 20.3% | A549/ATCC NSCLC 37.5% | 786-0 renal 87.1% | DU-145 prostate 36.4% | K-562 leukemia 17.1% | SF-268 CNS 28.1% | SF-295 CNS 78.5% | SF-539 CNS 16% | M14 melanoma 19.7%
active: HOP-92 NSCLC -12.2% | NCI-H522 lung -11.6% | COLO 205 colon -43.4% | MALME-3M melanoma -55.9% | MDA-MB-231 breast 2.85% | RXF 393 renal -9.93% | UACC-257 melanoma -50.7%
